# Experimental data from PubChem BioAssay.
# Values without a mark were called inactive. This is one part of the list. Active and inactive are the calls of the source.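 How the source made its calls, unless noted: active means inhibition above the hit cutoff set in the earlier primary screen (cut at about 27% in these data); inactive means the rest.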
# What was measured:
# [1] = target: Protein phosphatase methylesterase 1 (Homo sapiens) (UniProt Q9Y570); assay: PME-1 inhibitor activity retest, confirmation, biochemical, fluorescence polarization, FP-Rh probe, triplicate (AID 2171); conditions: recombinant PME-1, FP-Rh probe fluorescence polarization; at 5.9 µM; stronger effect = higher value;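 further: 0% = enzyme with DMSO and 100% = wells lacking PME-1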
# Chain of Protein phosphatase methylesterase 1 (Homo sapiens) (Q9Y570 whole entry, looked up, the tested form may be a part): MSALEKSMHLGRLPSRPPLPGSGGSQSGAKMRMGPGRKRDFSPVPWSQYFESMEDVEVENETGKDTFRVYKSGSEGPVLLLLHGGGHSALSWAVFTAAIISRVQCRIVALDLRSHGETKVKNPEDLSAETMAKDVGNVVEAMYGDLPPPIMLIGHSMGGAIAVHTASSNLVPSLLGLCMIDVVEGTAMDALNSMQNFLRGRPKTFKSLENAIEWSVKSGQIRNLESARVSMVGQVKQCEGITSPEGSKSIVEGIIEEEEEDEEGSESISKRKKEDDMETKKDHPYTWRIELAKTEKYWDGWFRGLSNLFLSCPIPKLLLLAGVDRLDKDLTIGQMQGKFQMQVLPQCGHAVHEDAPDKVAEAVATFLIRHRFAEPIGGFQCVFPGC
# [2] = target: Nuclear receptor coactivator 3 (Homo sapiens) (UniProt Q9Y6Q9); assay: SRC3 coactivator transcriptional activity inhibitors, confirmation, cell-based, luminescence, quadruplicate (AID 588792;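 active means mean inhibition over 43.08%, the solvent-only control mean plus 3 SD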;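 further: 0% = DMSO treated cells and 100% = gossypol at 36 µM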); conditions: HEK293 GAL4-SRC3 luciferase reporter, at 3.6 µM, stronger effect = higher value
# Chain of Nuclear receptor coactivator 3 (Homo sapiens) (Q9Y6Q9 whole entry, looked up, the tested form may be a part): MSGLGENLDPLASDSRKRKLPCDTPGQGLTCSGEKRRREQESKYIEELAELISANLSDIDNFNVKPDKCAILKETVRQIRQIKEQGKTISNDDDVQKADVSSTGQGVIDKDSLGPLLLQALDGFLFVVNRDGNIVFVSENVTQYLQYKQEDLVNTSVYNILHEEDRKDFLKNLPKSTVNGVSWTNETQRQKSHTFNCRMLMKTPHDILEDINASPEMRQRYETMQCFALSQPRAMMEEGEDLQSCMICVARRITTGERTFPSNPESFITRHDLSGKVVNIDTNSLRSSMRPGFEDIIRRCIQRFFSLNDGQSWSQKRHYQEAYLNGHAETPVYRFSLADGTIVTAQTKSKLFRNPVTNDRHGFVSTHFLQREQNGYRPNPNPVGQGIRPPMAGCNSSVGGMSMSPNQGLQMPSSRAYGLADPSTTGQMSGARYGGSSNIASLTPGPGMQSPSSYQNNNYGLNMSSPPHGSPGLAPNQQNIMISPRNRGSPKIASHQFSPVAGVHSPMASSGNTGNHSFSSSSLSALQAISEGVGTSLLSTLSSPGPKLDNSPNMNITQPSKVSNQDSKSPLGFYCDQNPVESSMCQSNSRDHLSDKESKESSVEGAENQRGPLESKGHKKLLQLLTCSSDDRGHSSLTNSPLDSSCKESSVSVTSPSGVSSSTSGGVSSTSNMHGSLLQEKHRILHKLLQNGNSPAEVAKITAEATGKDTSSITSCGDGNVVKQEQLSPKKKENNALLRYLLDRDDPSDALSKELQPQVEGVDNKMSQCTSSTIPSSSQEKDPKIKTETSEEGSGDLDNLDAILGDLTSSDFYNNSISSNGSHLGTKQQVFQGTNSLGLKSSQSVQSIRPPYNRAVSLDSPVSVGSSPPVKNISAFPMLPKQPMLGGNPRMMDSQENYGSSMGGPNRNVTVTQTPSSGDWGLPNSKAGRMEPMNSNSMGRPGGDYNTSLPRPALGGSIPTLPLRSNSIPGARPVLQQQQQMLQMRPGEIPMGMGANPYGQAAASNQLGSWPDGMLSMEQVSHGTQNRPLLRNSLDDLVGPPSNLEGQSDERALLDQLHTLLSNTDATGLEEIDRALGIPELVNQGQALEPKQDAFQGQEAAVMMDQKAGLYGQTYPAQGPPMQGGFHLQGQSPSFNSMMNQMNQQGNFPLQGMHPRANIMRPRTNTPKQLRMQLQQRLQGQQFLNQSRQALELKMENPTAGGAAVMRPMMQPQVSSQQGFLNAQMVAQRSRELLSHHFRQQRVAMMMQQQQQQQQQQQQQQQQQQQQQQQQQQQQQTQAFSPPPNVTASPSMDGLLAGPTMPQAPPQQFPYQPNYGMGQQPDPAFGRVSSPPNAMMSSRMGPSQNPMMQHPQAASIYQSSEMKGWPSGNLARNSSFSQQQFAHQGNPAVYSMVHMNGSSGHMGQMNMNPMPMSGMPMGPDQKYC
# [3] = system: transactivating tegument protein VP16 (Human herpesvirus 1), Gal4-VP16 luciferase reporter; assay: VP16 transactivation inhibitors, counter-screen for SRC3 inhibitor project, cell-based, luminescence, high throughput (AID 588794; in the data active means inhibition above about 30%); conditions: mammalian cells, VP16-driven luciferase reporter luminescence; at 3.6 µM; stronger effect = higher value
# [4] = target: Nuclear receptor coactivator 1 (Homo sapiens) (UniProt Q15788); assay: SRC1 coactivator transcriptional activity inhibitors, confirmation, cell-based, luminescence, quadruplicate (AID 588820;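 active means mean inhibition above 46.68%, the untreated control wells mean plus 3 SD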;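 further: 0% = DMSO wells and 100% = gossypol 36 µM treated wells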); conditions: HEK293 GAL4-SRC1 luciferase reporter, at 3.6 µM, stronger effect = higher value
# Chain of Nuclear receptor coactivator 1 (Homo sapiens) (Q15788 whole entry, looked up, the tested form may be a part): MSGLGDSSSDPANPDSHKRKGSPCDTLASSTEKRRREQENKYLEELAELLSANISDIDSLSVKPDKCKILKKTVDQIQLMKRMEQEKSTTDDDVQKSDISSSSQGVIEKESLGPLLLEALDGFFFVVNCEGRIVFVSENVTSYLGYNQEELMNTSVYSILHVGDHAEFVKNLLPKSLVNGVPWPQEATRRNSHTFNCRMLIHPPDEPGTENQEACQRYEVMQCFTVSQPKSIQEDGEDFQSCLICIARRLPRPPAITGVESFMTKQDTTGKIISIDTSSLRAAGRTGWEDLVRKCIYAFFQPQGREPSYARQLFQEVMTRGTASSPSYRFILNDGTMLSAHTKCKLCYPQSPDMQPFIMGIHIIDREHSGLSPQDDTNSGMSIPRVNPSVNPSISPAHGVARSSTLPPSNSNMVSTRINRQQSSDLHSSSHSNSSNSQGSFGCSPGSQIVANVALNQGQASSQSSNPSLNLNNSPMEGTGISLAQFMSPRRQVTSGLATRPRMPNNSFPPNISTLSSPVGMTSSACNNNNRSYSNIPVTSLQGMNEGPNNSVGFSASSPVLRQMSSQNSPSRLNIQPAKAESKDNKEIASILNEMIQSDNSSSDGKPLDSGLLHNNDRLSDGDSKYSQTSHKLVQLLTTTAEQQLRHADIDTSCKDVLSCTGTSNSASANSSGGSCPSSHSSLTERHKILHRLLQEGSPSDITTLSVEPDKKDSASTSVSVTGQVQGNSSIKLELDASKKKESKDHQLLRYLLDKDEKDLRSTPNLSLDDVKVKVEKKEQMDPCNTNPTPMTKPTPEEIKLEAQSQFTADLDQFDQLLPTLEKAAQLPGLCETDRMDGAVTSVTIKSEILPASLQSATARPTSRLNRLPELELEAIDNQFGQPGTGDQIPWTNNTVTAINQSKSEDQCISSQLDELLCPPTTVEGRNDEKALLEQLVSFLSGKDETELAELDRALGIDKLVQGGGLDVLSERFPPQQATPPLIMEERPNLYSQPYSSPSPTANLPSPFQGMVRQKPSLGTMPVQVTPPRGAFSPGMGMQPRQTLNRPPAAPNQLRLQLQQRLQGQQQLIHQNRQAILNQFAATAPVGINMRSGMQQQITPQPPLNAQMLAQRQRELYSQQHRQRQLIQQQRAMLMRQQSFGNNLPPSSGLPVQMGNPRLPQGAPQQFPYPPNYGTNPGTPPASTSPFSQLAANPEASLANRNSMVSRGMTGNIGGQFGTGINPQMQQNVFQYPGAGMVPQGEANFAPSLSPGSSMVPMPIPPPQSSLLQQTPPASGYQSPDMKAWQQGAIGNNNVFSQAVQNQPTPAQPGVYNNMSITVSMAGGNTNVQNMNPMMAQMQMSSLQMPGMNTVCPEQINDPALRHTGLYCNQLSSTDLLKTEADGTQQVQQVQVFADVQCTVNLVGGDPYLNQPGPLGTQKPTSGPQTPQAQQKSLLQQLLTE
# [5] = VP16 transactivation inhibitors, counter-screen for SRC1 inhibitor project, cell-based, luminescence, high throughput (AID 588824; in the data active means inhibition above about 25%); conditions: cell-based VP16 transactivation luciferase luminescence; at 3.6 µM; stronger effect = higher value
# [6] = target: Oxytocin receptor (Homo sapiens) (UniProt P30559); assay: human OXTR agonists, confirmation, fluorescence, CHO-OTR cells, triplicate (AID 434963;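 active means mean activation above about 20% derived from the earlier single-dose screen, limit read from the data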;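 further: peak over minimum fluorescence ratio per well during a 100 second FLIPR read; 0% = DMSO alone and 100% = oxytocin high control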); conditions: Fluo-8 calcium fluorescence, agonist, at 3 µM, stronger effect = higher value
# Chain of Oxytocin receptor (Homo sapiens) (P30559 whole entry, looked up): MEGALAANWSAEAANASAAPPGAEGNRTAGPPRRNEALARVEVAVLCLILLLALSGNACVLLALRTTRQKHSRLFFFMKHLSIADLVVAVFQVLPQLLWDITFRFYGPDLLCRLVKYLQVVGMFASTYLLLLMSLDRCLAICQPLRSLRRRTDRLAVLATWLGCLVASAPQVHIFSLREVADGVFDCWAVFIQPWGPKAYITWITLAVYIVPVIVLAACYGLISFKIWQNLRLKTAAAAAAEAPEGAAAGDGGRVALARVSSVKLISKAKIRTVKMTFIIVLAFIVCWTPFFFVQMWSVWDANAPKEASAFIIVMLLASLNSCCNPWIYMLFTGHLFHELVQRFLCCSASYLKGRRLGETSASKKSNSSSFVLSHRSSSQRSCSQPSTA
# [7] = target: Vasopressin V1a receptor (Homo sapiens) (UniProt P37288); assay: V1a receptor agonists, calcium signal, counter-screen for OXTR agonist project, triplicate, fluorescence, CHO-V1R cells (AID 434991;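 active means mean activation over triplicate exceeds the hit threshold set in the earlier primary screen, cut at about 20% in these data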;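 further: peak over basal fluorescence ratio within a 100 second read; 0% = DMSO alone and 100% = 3 nM vasopressin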); conditions: Fluo-8 calcium fluorescence, at 3 µM, stronger effect = higher value
# [8] = target: Insulin-degrading enzyme (Homo sapiens) (UniProt P14735); assay: human IDE inhibitors in live cells, confirmation, fluorescence polarization, HEK cells, FAbetaB substrate (AID 435028;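 active means mean inhibition across triplicate wells above the cutoff set by the earlier primary insulin-degrading enzyme screen, cut at about 16% in these data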;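 further: 0% = DMSO wells and 100% = 60 µM reference IDE inhibitor Ii1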); conditions: FAbetaB cleavage, at 5.59 µM, stronger effect = higher value
# [9] = cytotoxicity in HEK cells, cytotoxicity control for IDE inhibitor project, cell-based, luminescence (AID 449730; in the data active means inhibition above about 22%;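 further: 0% = vehicle wells and 100% = reference cytotoxic drug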); conditions: HEK293 cytotoxicity, ATP luminescence; at 5.59 µM; stronger effect = higher value
# [10] = target: Serine protease HTRA1 (Homo sapiens) (UniProt Q92743); assay: HTRA1 protease inhibitors, retest, confirmation, biochemical, fluorescence polarization (AID 540248;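 active means mean inhibition over three repeats above a set limit taken from the earlier primary screen, cut at about 37% in these data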;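 further: 0% = HTRA1 with DMSO and 100% = wells lacking HTRA1; inhibitors block probe binding so polarization drops and inhibition rises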); conditions: recombinant HTRA1, FP-rhodamine activity-based probe, at 5.96 µM, stronger effect = higher value
# [11] = system: transactivating tegument protein VP16 (Human herpesvirus 1); assay: VP16 transactivation reporter inhibitors, counter-screen for SRC2 inhibitor project, cell-based, luminescence, single concentration (AID 652007; in the data active means inhibition above about 36%); conditions: cell-based VP16 transactivation luciferase reporter, at 8.9 µM, stronger effect = higher value
# [12] = target: Nuclear receptor coactivator 2 (Homo sapiens) (UniProt Q15596); assay: SRC2 coactivator transcriptional activity inhibitors, confirmation, cell-based, luminescence, HEK293, triplicate (AID 652008;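 active means mean inhibition above 46.5%, the solvent-only control mean plus 3 SD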;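 further: 0% = DMSO-treated cells and 100% = Gossypol at 36 µM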); conditions: HEK293 GAL4-SRC2 luciferase reporter, at 8.9 µM, stronger effect = higher value
# Chain of Nuclear receptor coactivator 2 (Homo sapiens) (Q15596 whole entry, looked up, the tested form may be a part): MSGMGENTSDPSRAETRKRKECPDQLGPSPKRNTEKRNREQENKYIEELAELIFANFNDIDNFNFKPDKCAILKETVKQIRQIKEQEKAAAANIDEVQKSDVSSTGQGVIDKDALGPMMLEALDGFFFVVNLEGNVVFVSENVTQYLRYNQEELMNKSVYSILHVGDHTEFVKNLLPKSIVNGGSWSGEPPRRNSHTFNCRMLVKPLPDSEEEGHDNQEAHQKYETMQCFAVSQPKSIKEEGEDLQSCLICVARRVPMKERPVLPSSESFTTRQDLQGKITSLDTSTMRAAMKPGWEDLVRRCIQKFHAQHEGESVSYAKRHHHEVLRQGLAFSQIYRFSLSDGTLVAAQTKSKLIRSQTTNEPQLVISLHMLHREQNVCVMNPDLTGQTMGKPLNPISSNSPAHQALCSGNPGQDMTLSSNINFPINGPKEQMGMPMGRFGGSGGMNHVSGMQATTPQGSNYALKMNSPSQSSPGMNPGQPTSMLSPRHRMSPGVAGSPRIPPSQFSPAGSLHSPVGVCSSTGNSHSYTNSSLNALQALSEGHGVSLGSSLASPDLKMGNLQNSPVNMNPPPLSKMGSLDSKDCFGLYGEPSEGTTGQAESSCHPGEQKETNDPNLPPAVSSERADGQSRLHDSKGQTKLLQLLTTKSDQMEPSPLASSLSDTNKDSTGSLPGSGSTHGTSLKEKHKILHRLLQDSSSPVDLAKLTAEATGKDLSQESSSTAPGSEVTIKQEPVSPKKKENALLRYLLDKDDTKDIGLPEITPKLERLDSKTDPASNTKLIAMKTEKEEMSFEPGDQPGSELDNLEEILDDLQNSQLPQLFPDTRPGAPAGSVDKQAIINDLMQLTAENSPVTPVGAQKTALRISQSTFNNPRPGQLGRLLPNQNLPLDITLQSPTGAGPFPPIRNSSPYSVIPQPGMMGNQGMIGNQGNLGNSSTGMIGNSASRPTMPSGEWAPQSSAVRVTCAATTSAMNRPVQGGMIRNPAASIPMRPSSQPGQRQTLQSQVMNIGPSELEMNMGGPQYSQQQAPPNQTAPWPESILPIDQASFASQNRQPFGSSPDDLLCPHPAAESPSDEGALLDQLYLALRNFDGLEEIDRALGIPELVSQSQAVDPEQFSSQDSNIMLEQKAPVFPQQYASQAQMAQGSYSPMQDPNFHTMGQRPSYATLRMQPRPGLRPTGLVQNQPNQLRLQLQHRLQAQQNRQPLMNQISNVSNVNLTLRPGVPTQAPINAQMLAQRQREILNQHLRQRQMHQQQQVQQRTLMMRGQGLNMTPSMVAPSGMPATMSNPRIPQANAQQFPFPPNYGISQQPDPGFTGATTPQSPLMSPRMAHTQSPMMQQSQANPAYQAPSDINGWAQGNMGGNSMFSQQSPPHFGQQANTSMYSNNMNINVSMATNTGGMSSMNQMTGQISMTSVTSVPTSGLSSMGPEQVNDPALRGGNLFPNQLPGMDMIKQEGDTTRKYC
# [13] = StAR promoter reporter inhibitors, counter-screen for LRH-1 inverse agonist project, cell-based, luminescence, high throughput (AID 651611; in the data active means inhibition above about 28%); conditions: StAR promoter luciferase reporter counterscreen, at 3.6 µM, stronger effect = higher value
# [14] = target: Nuclear receptor subfamily 5 group A member 2 (Homo sapiens) (UniProt O00482); assay: LRH-1 (NR5A2) inverse agonists, retest, confirmation, cell-based, luminescence (AID 651613; in the data active means inhibition above about 42%;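 further: HEK293T cells co-transfected with LRH-1 and StAR promoter luciferase reporter; 0% = vehicle wells and 100% = parental cells lacking receptor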); conditions: cell-based LRH-1 luciferase reporter, inverse agonism; at 3.6 µM; stronger effect = higher value
# [15] = target: Steroidogenic factor 1 (Homo sapiens) (UniProt Q13285); assay: SF1 (NR5A1) inverse agonists, counter-screen for LRH-1 inverse agonist project, cell-based, luminescence, high throughput (AID 651614; in the data active means inhibition above about 44%;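 further: cells cotransfected with StAR promoter reporter and SF1 expression vector; 0% = vehicle on cells with receptor and 100% = vehicle on cells lacking receptor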); conditions: cell-based SF1 luciferase reporter, at 3.6 µM, stronger effect = higher value
# [16] = VP16 transactivation reporter inhibitors, counter-screen for LRH-1 inverse agonist project, cell-based, luminescence, high throughput (AID 651615; in the data active means inhibition above about 33%); conditions: Gal4-VP16 luciferase reporter cells, at 3.6 µM, stronger effect = higher value
compound,measurement,setting,value
Cc1cc(C)nc(SCc2ccc(C(=O)N/N=C/c3cccc(O)c3O)cc2)n1,inhibition,[1],-47%
same,inhibition,[2],28.5%
same,inhibition,[3],38.9% (active)
same,inhibition,[4],27.1%
same,inhibition,[5],23.9%
N#C/C(=C/c1ccc(N2CCCCC2)o1)C(=O)NCCc1c[nH]c2ccccc12,inhibition,[1],22.2%
same,activation,[6],33.6% (active)
same,activation,[7],52.1% (active)
same,inhibition,[8],150% (active)
same,inhibition,[9],5.73%
COc1cccc(/C=N/Nc2ccc([N+](=O)[O-])cn2)c1O,inhibition,[1],1.07%
same,inhibition,[2],48% (active)
same,inhibition,[3],10.2%
Cc1nn(-c2ccccc2)c(Cl)c1/C=N/Nc1ccc(S(=O)(=O)Nc2ccccc2C(=O)O)cc1[N+](=O)[O-],inhibition,[1],22.1%
O=c1c2ccccc2nc(/C=C/c2c[nH]c3ccccc23)n1CCO,inhibition,[1],58.5% (active)
O=C(Nc1ccc(OC(F)(F)F)cc1)c1ccc2c(c1)no[n+]2[O-],inhibition,[1],61.4% (active)
same,inhibition,[10],69.4% (active)
same,inhibition,[11],-77.2%
same,inhibition,[12],-55.7%
Cn1nc(-c2ccccn2)nc2c(=O)n(C)c(=O)nc1-2,inhibition,[1],45.9% (active)
same,inhibition,[2],74.8% (active)
same,inhibition,[3],62% (active)
same,inhibition,[4],3.11%
same,inhibition,[5],53.1% (active)
same,inhibition,[13],56.7% (active)
same,inhibition,[14],58.9% (active)
same,inhibition,[15],73.7% (active)
same,inhibition,[16],75.1% (active)
same,inhibition,[11],13.4%
same,inhibition,[12],70.7% (active)
Cc1ccc(Nc2nc(-c3ccc(O)cc3O)cs2)nc1,inhibition,[1],34% (active)
same,inhibition,[10],50.7% (active)
COc1ccc(OC)c2[nH]c(C(=O)N/N=C/c3ccccc3O)cc12,inhibition,[1],-0.45%
same,inhibition,[2],30.1%
same,inhibition,[3],39.2% (active)
COc1ccc(O)c(/C=N/NC(=S)Nc2cccc(S(=O)(=O)N(C)C)c2)c1,inhibition,[1],25.4%
same,inhibition,[2],24.6%
same,inhibition,[3],26.2%
Cc1cc(C(=O)CC#N)c(C)n1-c1ccc(OC(F)F)cc1,inhibition,[1],45.9% (active)
N#C/C(=N\Nc1cccc([N+](=O)[O-])c1)C(=O)c1ccc(Br)cc1,inhibition,[1],29.5% (active)
same,inhibition,[2],4.19%
same,inhibition,[3],26.8%
